Experimental data reported in PubChem BioAssay AID1490 (National Center for Advancing Translational Sciences (NCATS), 2009).
“And” between values parts separate entries of the source, which are not always exact repeats. Equal values may be shown once. Among all 310,000 compounds or so, about 11,000 (3.5%) were called active. About 4% were inconclusive and are not listed. The list comes from a sample in which actives are over-represented; it also holds similar structures and randomly drawn compounds. Values without a mark were called inactive. Calls come from the whole dose curve; as a rule, active = well fitted inhibition curve with a large enough effect; inconclusive = small, poorly fitted or top-dose-only effect, or another doubt; inactive = no such curve, though single readings can be large or run the other way.

biological target: 4'-phosphopantetheinyl transferase ffp (Bacillus subtilis) (UniProt Q9F4F7); test: qHTS Assay for Inhibitors of Bacillus subtilis Sfp phosphopantetheinyl transferase (PPTase); conditions: Biochemical Sfp PPTase activity;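 note: the enzyme is Sfp with the accession as filed and its product quenches rhodamine fluorescence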;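 for largest response in the series, negative = inhibition: 0% = enzyme reaction without inhibitor and -100% = no enzyme wells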
Method in brief: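 Step 1, compound plus 15 nM Sfp-PPTase, 15 min, room temperature. Step 2, add rhodamine-CoA (5 uM) and BHQ-2-YbbR (12.5 uM). Step 3, read 525/598 nm fluorescence at 0 and 30 min.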
Potency is the fitted concentration of half-maximal effect.

SMILES | largest response in the series, negative = inhibition | Potency
Cc1ccc(Cn2c(C)nc3c(c2=O)c2nc4ccccc4nc2n3Cc2ccco2)cc1 | 18.1% | 
COc1ccc(N(C(=O)c2cccnc2)S(=O)(=O)c2ccc(OC)c(OC)c2)cc1 | 3.04% | 
Cc1cccc(N2C(=O)SC(SC(=Nc3ccccc3)Nc3ccccc3)C2=O)c1 (stereo unspecified) |  | 10 µM (active)
CCN(CC)CCC(c1ccc2c(c1)OCO2)c1c(OC)cc(OC)c2c(-c3ccccc3)cc(=O)oc12 (stereo unspecified) | -27% and -23.4% | 
O=C(N/N=C/C=C/c1ccco1)c1cccs1 |  | 10 µM (active)
Cc1cc(=O)oc2c(C)c(OCC(=O)NCCc3ccc(S(N)(=O)=O)cc3)ccc12 | 11% | 
C=CCc1c(C)nc2cc(-c3ccccc3)[nH]n2c1=O | 7.41% | 
Cc1cccc(C(=O)Nc2ccc(Oc3cnccn3)cc2)c1 | 11% | 
O=C(CN1CCN(S(=O)(=O)/C=C/c2ccccc2)CC1)NC(=O)NCc1ccco1 | -18.1% | 
Cc1ccc2nc3c(cc(C(=O)NCCc4ccccc4)c(=N)n3CC3CCCO3)c(=O)n2c1 (stereo unspecified) | 21.3% | 
CCOc1cc2[nH]c(=S)n(CCN3CCCCC3C)c(=O)c2cc1OCC (stereo unspecified) | -4.39% | 
O=C1C=CC(=O)N1c1ccc(N2CCCCC2)cc1 |  | 7.08 µM (active)
Cc1nn2c(c1-c1ccccc1)N=C(c1ccco1)CC2c1ccccc1 (stereo unspecified) |  | 15.8 µM (active)
Cc1ccc(NC(=O)Cn2nnc(C(=O)NCc3ccco3)c2N)c(C)c1 | -4.99% | 
CCOC(=O)c1ccccc1N1C(=O)C2Sc3[nH]c(=O)sc3C(/C=C/c3ccccc3)C2C1=O (stereo unspecified) |  | 12.6 µM (active)
O=C(NCCS(=O)(=O)N1CCN(c2ccccc2F)CC1)c1ccc(Br)o1 | 27.4% | 
CCOC(=O)c1ccc(NC(=O)CNC(=O)c2ccco2)cc1 | 7.8% | 
Cc1cccn2c(=O)c(C=O)c(Nc3ccc(S(N)(=O)=O)cc3)nc12 | 12.7% | 
Cc1ccc(/C=N/NC(=O)c2cc3ccccc3cc2O)o1 | 13.6% | 
O=C(CCCN1C(=O)/C(=C/c2cccs2)SC1=S)Nc1ccc(O)cc1 | -1.57% | 
CN(C)c1cc(N)c2ccccc2n1 (tested in a mixture with another compound) |  | 56.2 µM (active)
CCOC(=O)N1CCN(C(=O)c2ccc3c(=O)n(CCc4ccc(OC)c(OC)c4)c(=O)[nH]c3c2)CC1 | 8.01% | 
COc1ccc(CNC(=O)C(c2ccc(O)cc2)N(Cc2ccco2)C(=O)c2snc(C(N)=O)c2N)cc1 (stereo unspecified) | 8.78% | 
O=S(=O)(c1cccc(Cn2nnc(-c3ccc(F)cc3)n2)c1)N1CCOCC1 | 3.33% | 
c1coc(CNc2ncnc3ccccc23)c1 | 8.96% | 
COc1ccc(OC)c(CCNC(=O)CCn2ccc3cc(S(=O)(=O)N4CCCC4)ccc32)c1 | 4.91% | 
